This is part of a sample that, as a whole, favours compounds with a hit. Of some 79,000 tested, about 15% had one in any assay. Values without a mark were called inactive. Calls of active or inactive are those of the source. No stated cut-off is given here; in the data, active means growth inhibition above about 70%; inactive means the rest.

Assay [1] in a line: NCI Yeast Anticancer Drug Screen. Data for the rad50 strain (AID 155).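 Further: 0% = growth of vehicle-only cultures of the same strain.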 The following applies: S. cerevisiae rad50 strain growth inhibition, hits give high values. In short, it runs like this:
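Compounds were tested on a yeast strain with an engineered DNA damage repair alteration; the reported value is growth inhibition normalised to vehicle treatment.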

The nature of assay [2]: NCI Yeast Anticancer Drug Screen. Data for the mec2-1 strain (AID 157). The conditions noted are these: S. cerevisiae mec2-1 strain, hits give high values. In short, it runs like this: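 Using mec2-1 yeast: add compound, measure growth, express inhibition versus vehicle-treated cultures.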
Assay [3] is described as follows: NCI Yeast Anticancer Drug Screen. Data for the sgs1 mgt1 strain (AID 161).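 Further: 0% = growth of cultures given vehicle only.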 The conditions noted are these: S. cerevisiae sgs1 mgt1 strain, hits give high values. In outline: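 This yeast growth screen uses a strain with defined DNA-repair lesions; compound-treated growth is compared with vehicle-treated growth.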
Assay [4] in a line: NCI Yeast Anticancer Drug Screen. Data for the cln2 rad14 strain (AID 165).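 Further: 0% = growth equal to vehicle treated cultures.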 The following applies: S. cerevisiae cln2 rad14 strain, hits give high values. In outline:
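Yeast strain cln2 rad14, bearing defects in cell cycle control and DNA repair, serves as the test system; values reflect growth inhibition compared with vehicle.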

Assay [5] in a line: NCI Yeast Anticancer Drug Screen. Data for the bub3 strain (AID 167). The conditions noted are these: S. cerevisiae bub3 mutant strain, hits give high values. In short, it runs like this:
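Growth of a checkpoint-deficient yeast mutant is measured after compound exposure. Values represent inhibition relative to vehicle.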

Assay [6] can be described thus: NCI Yeast Anticancer Drug Screen. Data for the mlh1 rad18 strain (AID 175). The conditions noted are these: S. cerevisiae mlh1 rad18 strain growth inhibition, hits give high values. In outline:
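Steps: expose repair-defective yeast to compound; measure growth; express inhibition against vehicle-treated controls.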

Where [7] appears, read: at 5.0 µM (retest, dose inferred, filed as 0.5).
[8] abbreviates: at 50.0 µM (retest, dose inferred, filed as 5.0).

For the compound `O=C1Sc2sc(=S)sc2SC1c1ccccc1` (configuration not stated), the growth inhibition in assay [1] (setting [7]) was -4%; in assay [1] (setting [8]), 87% (active); in assay [1] (at 50.0 µM), 40.5%; in assay [2] (setting [7]), -1%; in assay [2] (setting [8]), 91% (active); in assay [2] (at 50.0 µM), 36.5%. Moreover, the growth inhibition in assay [3] (setting [7]) is 5%; in assay [3] (setting [8]), 98% (active); in assay [3] (at 50.0 µM), 82.2% (active); in assay [4] (setting [7]), -1%; in assay [4] (setting [8]), 79% (active); in assay [4] (at 50.0 µM) it was 58.1%. For the same compound, the growth inhibition is -4% in assay [5] (setting [7]); 95% (active) in assay [5] (setting [8]); 32.6% in assay [5] (at 50.0 µM); 2% in assay [6] (setting [7]); 97% (active) in assay [6] (setting [8]); 90.5% (active) in assay [6] (at 50.0 µM).
Turning to `[Cl][Pt+2]([Cl])([Cl])[Cl].[NH-]CC1(C[NH-])CCCC1`, the growth inhibition was 86% (active) in assay [1] (setting [7]); 99% (active) in assay [1] (setting [8]); 90.2% (active) in assay [1] (at 50.0 µM); 68% in assay [2] (setting [7]); 99% (active) in assay [2] (setting [8]); 90.8% (active) in assay [2] (at 50.0 µM). For the same compound, the growth inhibition in assay [3] (setting [7]) was 62%; in assay [3] (setting [8]), 86% (active); in assay [3] (at 50.0 µM), 90.3% (active); in assay [4] (setting [7]) it was 57%; in assay [4] (setting [8]) it was 81% (active); in assay [4] (at 50.0 µM) it was 86% (active). The growth inhibition is 61% in assay [5] (setting [7]); 88% (active) in assay [5] (setting [8]); 93% (active) in assay [5] (at 50.0 µM); 56% in assay [6] (setting [7]); 98% (active) in assay [6] (setting [8]); 83.5% (active) in assay [6] (at 50.0 µM).
Turning to `Cn1c2ccccc2c2nnc(N/N=C/c3ccccn3)nc21`, the growth inhibition in assay [1] (setting [7]) is 26%; in assay [1] (setting [8]), 98% (active); in assay [1] (at 50.0 µM), 94.4% (active); in assay [2] (setting [7]) it was 21%; in assay [2] (setting [8]), 97% (active); in assay [2] (at 50.0 µM), 96.5% (active). Besides, the growth inhibition in assay [3] (setting [7]) was 23%; in assay [3] (setting [8]), 98% (active); in assay [3] (at 50.0 µM), 96.9% (active); in assay [4] (setting [7]) it was 8%; in assay [4] (setting [8]), 97% (active); in assay [4] (at 50.0 µM) it was 96.2% (active). Moreover, the growth inhibition in assay [5] (setting [7]) is 13%; in assay [5] (setting [8]) it was 99% (active); in assay [5] (at 50.0 µM), 96.2% (active); in assay [6] (setting [7]), 22%; in assay [6] (setting [8]), 98% (active); in assay [6] (at 50.0 µM), 96.4% (active).
For `CCOC(=O)C(C(=O)OCC)C(=O)c1ccccc1C(=O)c1ccccc1`, the growth inhibition was -12% in assay [1] (setting [7]); 44% in assay [1] (setting [8]); 60.8% in assay [1] (at 50.0 µM); -17% in assay [2] (setting [7]); 23% in assay [2] (setting [8]); 34% in assay [2] (at 50.0 µM). The growth inhibition was -9% in assay [3] (setting [7]); 55% in assay [3] (setting [8]); 56.9% in assay [3] (at 50.0 µM); -2% in assay [4] (setting [7]); 2% in assay [4] (setting [8]); 14.8% in assay [4] (at 50.0 µM). Besides, the growth inhibition in assay [5] (setting [7]) was -3%; in assay [5] (setting [8]), 32%; in assay [5] (at 50.0 µM) it was 51.5%; in assay [6] (setting [7]) it was 1%; in assay [6] (setting [8]) it was 59%; in assay [6] (at 50.0 µM), 80.6% (active).
As to `COc1ccc(C(=O)CC2(O)C(=O)N(C)c3c(Cl)cc(Cl)cc32)cc1` (configuration not stated), the growth inhibition in assay [1] (setting [7]) is -1%; in assay [1] (setting [8]), 61%; in assay [1] (at 50.0 µM) it was 67.6%; in assay [2] (setting [7]), 3%; in assay [2] (setting [8]), 56%; in assay [2] (at 50.0 µM) it was 67.3%. In addition, the growth inhibition in assay [3] (setting [7]) was 4%; in assay [3] (setting [8]), 63%; in assay [3] (at 50.0 µM) it was 61.2%; in assay [4] (setting [7]), -2%; in assay [4] (setting [8]), 66%; in assay [4] (at 50.0 µM) it was 62%. In addition, the growth inhibition in assay [5] (setting [7]) was -2%; in assay [5] (setting [8]) it was 65%; in assay [5] (at 50.0 µM), 69%; in assay [6] (setting [7]), -2%; in assay [6] (setting [8]), 64%; in assay [6] (at 50.0 µM) it was 87.2% (active).
As for `CCCCCC(=O)/C=C/c1ccc(C)cc1`, the growth inhibition in assay [1] (setting [7]) is -155%; in assay [1] (setting [8]) it was -162%; in assay [1] (at 50.0 µM), 82.6% (active); in assay [2] (setting [7]) it was -47%; in assay [2] (setting [8]) it was -59%; in assay [2] (at 50.0 µM), 56.9%. Further, the growth inhibition in assay [3] (setting [7]) is -60%; in assay [3] (setting [8]), -65%; in assay [3] (at 50.0 µM), 83% (active); in assay [4] (setting [7]), -59%; in assay [4] (setting [8]) it was -80%; in assay [4] (at 50.0 µM), 75% (active). Further, the growth inhibition in assay [5] (setting [7]) is -59%; in assay [5] (setting [8]) it was -57%; in assay [5] (at 50.0 µM), 61.8%; in assay [6] (setting [7]), -123%; in assay [6] (setting [8]), -131%; in assay [6] (at 50.0 µM), 81.7% (active).
Consider `O=C1NC(c2cccc3ccccc23)Nc2ccc(Cl)cc21` (configuration not stated), for which the growth inhibition in assay [1] (setting [7]) is 18%; in assay [1] (setting [8]) it was 95% (active); in assay [1] (at 50.0 µM), 74% (active); in assay [2] (setting [7]), 10%; in assay [2] (setting [8]), 96% (active); in assay [2] (at 50.0 µM) it was 84.8% (active). For the same compound, the growth inhibition in assay [3] (setting [7]) was 5%; in assay [3] (setting [8]), 97% (active); in assay [3] (at 50.0 µM), 83% (active); in assay [4] (setting [7]), 12%; in assay [4] (setting [8]), 85% (active); in assay [4] (at 50.0 µM) it was 56.3%. The growth inhibition is 1% in assay [5] (setting [7]); 96% (active) in assay [5] (setting [8]); 80.6% (active) in assay [5] (at 50.0 µM); 20% in assay [6] (setting [7]); 94% (active) in assay [6] (setting [8]); 77.2% (active) in assay [6] (at 50.0 µM).
For the compound `CN(C)c1nc(NNS(=O)(=O)c2ccc(N)cc2)nc(N(C)C)n1`, the growth inhibition in assay [1] (setting [7]) was 1%; in assay [1] (setting [8]), -17%; in assay [1] (at 50.0 µM), -27.1%; in assay [2] (setting [7]) it was 2%; in assay [2] (setting [8]) it was -1%; in assay [2] (at 50.0 µM), 7.55%. The growth inhibition was 1% in assay [3] (setting [7]); -72% in assay [3] (setting [8]); -5.75% in assay [3] (at 50.0 µM); 2% in assay [4] (setting [7]); -6% in assay [4] (setting [8]); 55% in assay [4] (at 50.0 µM). The growth inhibition in assay [5] (setting [7]) is -6%; in assay [5] (setting [8]) it was -8%; in assay [5] (at 50.0 µM) it was -12.3%; in assay [6] (setting [7]) it was -1%; in assay [6] (setting [8]) it was 0%; in assay [6] (at 50.0 µM) it was 3.85%.
Consider `CCNC(=S)NNC(=S)NNc1ccccc1`, for which the growth inhibition in assay [1] (setting [7]) was 52%; in assay [1] (setting [8]), 98% (active); in assay [1] (at 50.0 µM), 41.3%; in assay [2] (setting [7]), 63%; in assay [2] (setting [8]), 100% (active); in assay [2] (at 50.0 µM) it was 38.5%. The growth inhibition is 31% in assay [3] (setting [7]); 70% (active) in assay [3] (setting [8]); 66.8% in assay [3] (at 50.0 µM); 45% in assay [4] (setting [7]); 63% in assay [4] (setting [8]); 3.85% in assay [4] (at 50.0 µM). Also, the growth inhibition in assay [5] (setting [7]) was 36%; in assay [5] (setting [8]), 77% (active); in assay [5] (at 50.0 µM), 60.5%; in assay [6] (setting [7]), 47%; in assay [6] (setting [8]), 100% (active); in assay [6] (at 50.0 µM), 38.5%.

The record behind these values is PubChem BioAssay (NCI).
